Screening results deposited in PubChem BioAssay by several laboratories.
Only some compounds are listed: those with a hit (about 3.3% of all), similar ones and a draw of the others.
Gli-Sufu antag: antagonists of Gli-Sufu signaling; Sufu-KO-LIGHT fibroblasts, Gli luciferase reporter luminescence; inhibition, % at 5 µM; 0.74% of 340,000 active; AID 588413;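 active means inhibition above about 55%, limit read from the data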;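 further: 0% = DMSO-treated cells and 100% = wells with medium but no cells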
697 NFkB inh: inhibitors of the PMA/ionomycin-induced NF-kB reporter in 697 B cells | 697 B-cell NF-kB luciferase reporter, 16 h | inhibition, % at 4 µM | 0.33% of 330,000 active | AID 435022; in the data active means inhibition above about 35%
SMARCA2 act: activators of SMARCA2 function; MG213 cells, MMTV-luciferase reporter, dexamethasone, overnight; activation, % at 9.1 µM; 1% of 370,000 active; AID 652017; in the data active means activation above about 7.8%;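 further: 0% = vehicle wells and 100% = reference activator wells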
Jurkat NFkB inh: inhibitors of the PMA/ionomycin-induced NF-kB reporter in Jurkat cells | PMA/ionomycin-induced NF-kB luciferase reporter, luminescence | inhibition, % at 4 µM | 0.53% of 330,000 active | AID 435003; in the data active means inhibition above about 50%
esBAF inh: blocks esBAF chromatin remodeling in mouse ES cells; AID 602393; 2% of 350,000 active; Bmi1-luciferase knock-in reporter, 24 h; 100% = twice the neutral-well signal; reporter increase, % at 12.5 µM; in the data active means activation above about 40%;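 further: 0% = median of the plate's neutral control wells and 100% = double that signal; a rise in the Bmi1 reporter signal indicates esBAF inhibition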
SMARCA2 conf: SMARCA2 activation, confirmation screen. shares compounds with SMARCA2 act. MG213 cells, MMTV-luciferase with dexamethasone, luminescence, overnight; MG213 cells expressing E1A, Rb sequestered; DMSO wells 0%, reference activator 100%. activation, % at 9.1 µM. 30% of 3,500 active. AID 652260;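 active means activation above its plate's cutoff, the mean activation of tested wells plus 3 SD, cut at about 7.9% in these data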
GAL4-VP16 Luc: activates GAL4-VP16 luciferase, flagging SMARCA2 activator hits; shares compounds with SMARCA2 act; HEK293 GAL4-VP16 pG5luc reporter, luciferase luminescence; scaled: DMSO wells 0%, SAHA wells 100%; activation, % at 9.1 µM; 41% of 3,500 active; AID 686939;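 active means activation above the solvent-only control well mean plus 3 SD, averaged across control plates, cut at about 5.2% in these data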
* marks the source's active call; other numbers are inactive results; · = no result shown.

SMILES | Gli-Sufu antag | 697 NFkB inh | SMARCA2 act | Jurkat NFkB inh | esBAF inh | SMARCA2 conf | GAL4-VP16 Luc
Cc1cccc(/C=N/n2c(COc3ccccc3)n[nH]c2=S)c1 | 9 | 0 | -2 | 0 | 4 | · | ·
CC(=O)c1cn(CC(=O)Nc2cccc(C)c2C)c2ccccc12 | 14 | 9 | -5 | 38 | 1 | · | ·
O=[N+]([O-])c1ccccc1N/N=C/c1cc2ccccc2nc1Cl | -32 | -11 | 8.2* | -33 | 30 | 11* | 5.3*
O=C(Nc1ccc(Cl)cc1)NC1CCCCC1 | -95 | -164 | 2 | -103 | · | · | ·
Clc1cccc(/C=N/Nc2nc(Cl)nc3ccccc23)c1 | -103 | -78 | 11* | -108 | 52* | 11* | 11*
Cc1nn(C)c(C)c1CNC(=O)Nc1cccc(Cl)c1 | -48 | -42 | 7 | -47 | · | · | ·
O=C(COC(=O)CNS(=O)(=O)c1cccc(Br)c1)NC(=O)Nc1ccc2c(c1)OCCO2 | -9 | · | 11* | · | · | 8 | 1
Cc1nc2ccc(-c3nc4ccccc4o3)cc2[nH]1 | -106 | -226 | 9.0* | -137 | -1 | 7 | 13*
O=C(Nc1sc2c(c1C(=O)O)CCC2)c1ccco1 | -11 | -2 | 9.1* | 0 | 23 | 3 | 4
C[C@@H]1CN([C@H](C)CO)C(=O)c2cccc(NC(=O)C3CC3)c2O[C@@H]1CN(C)S(=O)(=O)c1ccc(Cl)cc1 | · | · | · | · | 0 | · | ·
CCN(CC)CCNc1nc2cc(OC)c(OC)cc2c2nc(-c3ccccc3)nn12 | 1 | 17 | 9.7* | -72 | -6 | 26* | 1
C[C@H]1CCCCO[C@@H](CN(C)C(=O)Nc2ccc(F)cc2)[C@@H](C)CN([C@@H](C)CO)C(=O)c2cc(N(C)C)ccc2O1 | · | · | · | · | -1 | · | ·
CN(C)CCN(C(=O)c1ccco1)c1nc2cc3c(cc2s1)OCCO3 | -18 | -90 | 9.7* | -110 | · | 2 | 4
COc1ccc(C2N=C(c3ccccc3)NO2)cc1OC (configuration not stated) | -75 | -96 | 8.6* | -86 | 52* | 14* | 9.6*
C/C=C/c1cnc2c(c1)C(=O)N([C@@H](C)CO)C[C@H](C)[C@@H](CN(C)C(=O)NC1CCCC1)O2 | · | · | · | · | -2 | · | ·
COc1ccc(C(=O)NNC(=O)CCC(=O)Nc2ccc(C)cc2C)cc1 | 4 | 3 | -1 | 14 | 1 | · | ·
COc1cccc(-c2cc(C(=O)N3CCCCC3C)no2)c1 (configuration not stated) | -101 | -111 | 12* | -118 | 10 | 6 | 12*
O=c1c2ccccc2n(CC(O)CN2CCCCC2)c2ccccc12 (configuration not stated) | 16 | 4 | 9.4* | 3 | -1 | 4 | -2
Oc1ccccc1CNc1ccc2c(c1)OCCO2 | 2 | -54 | 3 | -28 | -41 | · | ·
O=c1c(-c2ccco2)nc2ccccc2n1C(CCc1ccccc1)c1nc2ccccc2[nH]1 (configuration not stated) | · | · | 11* | · | · | -2 | 2
Cc1noc(C)c1NC(=O)Nc1ccc2c(c1)C(=O)N([C@H](C)CO)C[C@H](C)[C@H](CN(C)C(=O)C1CCCCC1)OCCCC[C@H](C)O2 | · | · | · | · | 7 | · | ·
CCCn1nc(C(=O)N2CCN(c3ccccn3)CC2)c2ccccc2c1=O | -21 | -27 | 8.1* | -6 | -10 | -2 | 2
Cc1n[nH]c(=S)n1/N=C/c1cccc(OCc2ccccc2)c1 | 20 | -20 | 8.6* | -12 | · | -1 | 2
Cc1cc(C)cc(NS(=O)(=O)c2c(C(=O)N3CCOCC3)c(C)n(C)c2C)c1 | -10 | -16 | 10* | 17 | -9 | 0 | 0
CC(C)NC(=O)N1[C@@H]2CN(C(=O)Nc3ccccc3)c3ccccc3[C@@H]2[C@@H]1CO | · | · | · | · | 23 | · | ·
SMILES | Gli-Sufu antag | 697 NFkB inh | SMARCA2 act | Jurkat NFkB inh | esBAF inh | SMARCA2 conf | GAL4-VP16 Luc
CN1C(=O)c2cc(NC(=O)Cc3cccs3)ccc2OC[C@@H]2O[C@H](CC(=O)N[C@@H]3CCN(Cc4ccccc4)C3)CC[C@H]21 | · | · | · | · | -1 | · | ·
CN1c2ccc(-c3ccccc3F)cc2[C@@H]2[C@@H](CCN2C(=O)CN2CCOCC2)[C@@H]1CO | · | · | · | · | 1 | · | ·
Cc1nc(-c2ccccc2)sc1-c1ccnn1C | -126 | -172 | 5 | -137 | · | · | ·
COc1ccc(C(=O)OCC(=O)c2ccc3c(c2)NC(=O)CO3)cc1OC | 16 | 19 | 8.6* | 7 | -3 | -2 | 1
CCN(CC)c1ccc(NC(=O)c2cccc(C)c2OC)c(C)c1 | -64 | -94 | 8.2* | -130 | · | 14* | 4
CC1OC(OCC2OC(Oc3c(-c4ccc(O)cc4)oc4cc(O)cc(O)c4c3=O)C(O)C(O)C2O)C(O)C(O)C1O (configuration not stated) | 5 | 3 | -2 | -1 | -16 | · | ·
COC(=O)CNC(=O)COC(=O)c1ccc(Cl)nc1 | 10 | -5 | 8.8* | -25 | 8 | 0 | 1
O=S(=O)(Nc1cccc2ccccc12)c1ccccc1 | 36 | -2 | -4 | -15 | · | · | ·
Clc1ccc(Nc2nc(C3CC3)cs2)cc1 | -39 | -163 | 8.2* | -106 | 30 | 5 | 7.1*
COc1ccc(Cc2nnc(NC(=O)c3ccccc3[N+](=O)[O-])s2)cc1 | 0 | -3 | 8.4* | 5 | · | 2 | 0
O=C1N/C(=C/c2ccc(N3CCOCC3)o2)C(=O)N1c1ccccc1 | -3 | · | 14* | · | 27 | 3 | 2
C[C@@H](O)C#Cc1cnc2c(c1)C(=O)N([C@@H](C)CO)C[C@H](C)[C@@H](CN(C)C(=O)Nc1ccc(C(F)(F)F)cc1)O2 | · | · | · | · | -5 | · | ·
COC(=O)CNc1c(-c2ccccc2)nc2ccc(Br)cn12 | -35 | -41 | 14* | -42 | 50* | 11* | 6.8*
Cc1cc(O)c(NC(=O)c2ccco2)cc1C | -11 | -34 | 8.9* | -8 | 47* | 0 | 5
C[C@H](NC(=O)C[C@@H]1CC[C@H](NC(=O)CN2CCOCC2)[C@@H](CO)O1)c1ccccc1 | · | · | · | · | 4 | · | ·
CCc1ccc(Cc2cnc(NC(=O)C3=NCCN3)s2)cc1 | 0 | -14 | -4 | -1 | · | · | ·
COc1cccc2cc(-c3nc(-c4cccs4)cs3)c(=O)oc12 | -86 | -60 | 8.6* | -82 | · | 4 | 11*
O=C1CCCN1CCCNc1ncnc2c1[nH]c1ccc(Cl)cc12 | -2 | 9 | 5 | 6 | 7 | · | ·
Cc1nnc(NC(=O)c2cc(S(=O)(=O)N(C)C)ccc2N2CCCC2)s1 | -9 | 5 | 9.1* | 5 | -4 | -4 | 0
